Among the data in publication PMC7862700, “An all-to-all approach to the identification of sequence-specific readers for epigenetic DNA modifications on cytosine” are binding signal values, retold here.

Common to all, as to assay: DAPPL (digital affinity profiling via proximity ligation, sequencing); 10 mM Tris-HCl pH 7.5, 50 mM NaCl, 1 mM DTT, 4% glycerol, room temperature, 30 min; GST-TFs on glutathione beads, 16-mer random dsDNA library, 0.1% formaldehyde crosslink after washing; high values mean tight binding
The target in assay [1] is T1, FLI1 (Homo sapiens, UniProt Q01543 1-452).
T1 sequence: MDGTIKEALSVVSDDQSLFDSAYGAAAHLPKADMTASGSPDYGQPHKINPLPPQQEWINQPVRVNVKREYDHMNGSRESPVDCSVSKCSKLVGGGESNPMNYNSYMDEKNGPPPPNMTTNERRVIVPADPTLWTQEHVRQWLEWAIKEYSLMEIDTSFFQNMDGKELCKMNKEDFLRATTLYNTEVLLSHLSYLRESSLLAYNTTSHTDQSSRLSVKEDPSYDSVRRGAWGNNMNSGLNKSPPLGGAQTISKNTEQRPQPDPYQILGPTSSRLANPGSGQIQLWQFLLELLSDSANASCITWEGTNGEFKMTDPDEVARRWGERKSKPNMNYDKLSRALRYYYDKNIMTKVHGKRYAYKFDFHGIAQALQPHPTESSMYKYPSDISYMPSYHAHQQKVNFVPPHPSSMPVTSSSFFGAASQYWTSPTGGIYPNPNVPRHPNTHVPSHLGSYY
The settings on record: protein: recombinant; tags: N-terminal GST; dsDNA, one strand shown. In outline: (§1)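 Sequencing on an Illumina NextSeq500 followed washing, crosslinking with 0.1% formaldehyde, proximity ligation (BsaI/T4 ligase, 1 h, 37 °C) and PCR amplification of pools that had been incubated for 30 min at room temperature with 200 nmole of a random double-stranded 16-mer DNA library in Tris/NaCl/DTT/glycerol buffer. Each pool held DNA-barcoded human transcription factors, expressed in yeast as GST fusions and captured on glutathione beads, plus a tag-only sample. Binding signal is a hexamer's read frequency for a factor divided by its frequency in the tag-only sample.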

Assay [2] concerns the target T2, ELK1 (Homo sapiens, UniProt P19419 1-428).
T2 sequence: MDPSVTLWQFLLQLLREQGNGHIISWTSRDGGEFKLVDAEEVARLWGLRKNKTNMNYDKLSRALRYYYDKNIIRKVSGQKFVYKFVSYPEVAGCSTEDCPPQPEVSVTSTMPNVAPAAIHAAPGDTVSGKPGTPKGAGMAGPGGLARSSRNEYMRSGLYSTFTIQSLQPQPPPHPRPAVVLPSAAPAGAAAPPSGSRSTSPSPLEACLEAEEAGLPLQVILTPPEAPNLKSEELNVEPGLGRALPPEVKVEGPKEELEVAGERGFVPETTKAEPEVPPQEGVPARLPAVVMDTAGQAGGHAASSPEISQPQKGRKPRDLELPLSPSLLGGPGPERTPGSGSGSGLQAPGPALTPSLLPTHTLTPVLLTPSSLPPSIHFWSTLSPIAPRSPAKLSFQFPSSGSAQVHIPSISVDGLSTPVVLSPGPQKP
The settings on record: protein: recombinant; tags: N-terminal GST; dsDNA, one strand shown. In short, it runs like this:
as §1

For assay [3], the target named is T3, GABPA (Homo sapiens, UniProt Q06546 1-454).
T3 sequence: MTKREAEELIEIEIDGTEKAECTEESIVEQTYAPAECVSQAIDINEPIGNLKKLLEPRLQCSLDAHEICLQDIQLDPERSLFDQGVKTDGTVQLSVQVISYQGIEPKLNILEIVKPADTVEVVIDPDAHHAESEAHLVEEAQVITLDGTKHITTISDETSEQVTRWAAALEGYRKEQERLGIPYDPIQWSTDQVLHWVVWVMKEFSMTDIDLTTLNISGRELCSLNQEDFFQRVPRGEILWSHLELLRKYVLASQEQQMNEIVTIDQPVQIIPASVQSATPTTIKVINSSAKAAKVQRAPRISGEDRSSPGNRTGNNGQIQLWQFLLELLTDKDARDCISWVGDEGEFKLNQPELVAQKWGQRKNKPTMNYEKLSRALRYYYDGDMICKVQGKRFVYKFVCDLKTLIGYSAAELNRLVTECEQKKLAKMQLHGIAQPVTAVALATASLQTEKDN
The settings on record: protein: recombinant; tags: N-terminal GST; dsDNA, one strand shown. In outline: as §1

In assay [4] the target is T4, ERG (Homo sapiens, UniProt P11308 1-479).
T4 sequence: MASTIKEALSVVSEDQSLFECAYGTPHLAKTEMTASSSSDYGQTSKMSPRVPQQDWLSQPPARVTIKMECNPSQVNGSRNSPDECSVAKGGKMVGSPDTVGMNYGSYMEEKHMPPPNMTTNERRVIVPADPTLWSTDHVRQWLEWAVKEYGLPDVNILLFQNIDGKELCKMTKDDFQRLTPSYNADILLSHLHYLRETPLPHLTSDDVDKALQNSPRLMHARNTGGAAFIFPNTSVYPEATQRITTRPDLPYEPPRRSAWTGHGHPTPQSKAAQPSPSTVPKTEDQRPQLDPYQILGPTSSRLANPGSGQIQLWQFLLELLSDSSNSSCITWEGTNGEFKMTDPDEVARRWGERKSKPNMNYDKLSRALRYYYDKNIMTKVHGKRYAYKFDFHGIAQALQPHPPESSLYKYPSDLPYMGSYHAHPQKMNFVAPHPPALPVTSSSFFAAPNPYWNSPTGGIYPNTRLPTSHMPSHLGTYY
The settings on record: protein: recombinant; tags: N-terminal GST; dsDNA, one strand shown. In short, it runs like this: as §1

Assay [5] concerns the target ELF1 (Homo sapiens, UniProt P32519 1-619). The settings on record: protein: recombinant; tags: N-terminal GST; dsDNA, one strand shown. In outline: as §1
In assay [6] the target is T5, EHF (Homo sapiens, UniProt Q9NZC4 1-300).
T5 sequence: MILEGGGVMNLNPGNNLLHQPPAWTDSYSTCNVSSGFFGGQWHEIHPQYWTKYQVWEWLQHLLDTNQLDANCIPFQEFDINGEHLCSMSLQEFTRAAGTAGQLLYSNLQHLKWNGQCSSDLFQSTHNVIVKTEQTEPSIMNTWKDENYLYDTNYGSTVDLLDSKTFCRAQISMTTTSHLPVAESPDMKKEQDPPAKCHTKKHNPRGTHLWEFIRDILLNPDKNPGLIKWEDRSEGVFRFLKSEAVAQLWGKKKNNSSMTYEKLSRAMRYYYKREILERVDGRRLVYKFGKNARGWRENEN
The settings on record: protein: recombinant; tags: N-terminal GST; dsDNA, one strand shown. In short, it runs like this:
as §1

In assay [7] the target is SPI1 (Homo sapiens, UniProt P17947 1-270). The settings on record: protein: recombinant; tags: N-terminal GST; dsDNA, one strand shown. In short, it runs like this:
as §1

For assay [8], the target named is SPIB (Homo sapiens, UniProt Q01892 1-262). The settings on record: protein: recombinant; tags: N-terminal GST; dsDNA, one strand shown. In outline:
as §1

Assay [9] deals with T6, ELK3 (Homo sapiens, UniProt P41970 1-407).
T6 sequence: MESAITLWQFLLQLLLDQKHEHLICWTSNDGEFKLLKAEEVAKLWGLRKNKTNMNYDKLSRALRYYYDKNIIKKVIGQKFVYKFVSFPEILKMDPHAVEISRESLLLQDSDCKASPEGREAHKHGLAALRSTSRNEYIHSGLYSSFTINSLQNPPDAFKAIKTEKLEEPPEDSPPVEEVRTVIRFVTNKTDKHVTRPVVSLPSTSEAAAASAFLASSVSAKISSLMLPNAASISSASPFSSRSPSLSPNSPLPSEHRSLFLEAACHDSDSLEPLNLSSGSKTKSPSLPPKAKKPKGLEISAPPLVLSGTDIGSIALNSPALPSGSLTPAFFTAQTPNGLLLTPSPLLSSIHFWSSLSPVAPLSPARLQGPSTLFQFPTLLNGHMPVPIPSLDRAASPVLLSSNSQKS
The settings on record: protein: recombinant; tags: N-terminal GST; dsDNA, one strand shown. In short, it runs like this:
as §1

In assay [10] the target is T7, FEV (Homo sapiens, UniProt Q99581 1-238).
T7 sequence: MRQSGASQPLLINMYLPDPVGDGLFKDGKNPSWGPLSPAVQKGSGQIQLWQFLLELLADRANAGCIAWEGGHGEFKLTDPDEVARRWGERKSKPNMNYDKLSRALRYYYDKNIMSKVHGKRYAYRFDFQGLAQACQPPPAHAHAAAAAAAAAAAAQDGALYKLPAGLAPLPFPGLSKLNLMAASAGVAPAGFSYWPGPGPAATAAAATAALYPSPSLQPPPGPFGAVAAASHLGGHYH
The settings on record: protein: recombinant; tags: N-terminal GST; dsDNA, one strand shown. In short, it runs like this:
as §1

The target in assay [11] is ETV5 (Homo sapiens, UniProt P41161 1-510). The settings on record: protein: recombinant; tags: N-terminal GST; dsDNA, one strand shown. In outline: as §1
Assay [12] concerns the target HSF1 (Homo sapiens, UniProt Q00613 1-529). The settings on record: protein: recombinant; tags: N-terminal GST; chain copies: 3; dsDNA, one strand shown. In short, it runs like this:
as §1

Assay [13] concerns the target T8, SPIC (Homo sapiens, UniProt Q8N5J4 1-248).
T8 sequence: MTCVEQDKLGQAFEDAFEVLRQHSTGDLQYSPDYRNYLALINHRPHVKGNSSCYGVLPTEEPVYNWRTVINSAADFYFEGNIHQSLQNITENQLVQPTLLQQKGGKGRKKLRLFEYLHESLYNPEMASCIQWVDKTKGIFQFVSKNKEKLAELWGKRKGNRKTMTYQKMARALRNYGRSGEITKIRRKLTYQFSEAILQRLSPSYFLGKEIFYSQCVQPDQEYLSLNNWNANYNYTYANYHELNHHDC
The settings on record: protein: recombinant; tags: N-terminal GST; dsDNA, one strand shown. In outline:
as §1

Assay [14] deals with ELF4 (Homo sapiens, UniProt Q99607 1-663). The settings on record: protein: recombinant; tags: N-terminal GST; dsDNA, one strand shown. In short, it runs like this: as §1
Assay [15] has as its target T9, ELK4 (Homo sapiens, UniProt P28324-2 1-405).
T9 sequence: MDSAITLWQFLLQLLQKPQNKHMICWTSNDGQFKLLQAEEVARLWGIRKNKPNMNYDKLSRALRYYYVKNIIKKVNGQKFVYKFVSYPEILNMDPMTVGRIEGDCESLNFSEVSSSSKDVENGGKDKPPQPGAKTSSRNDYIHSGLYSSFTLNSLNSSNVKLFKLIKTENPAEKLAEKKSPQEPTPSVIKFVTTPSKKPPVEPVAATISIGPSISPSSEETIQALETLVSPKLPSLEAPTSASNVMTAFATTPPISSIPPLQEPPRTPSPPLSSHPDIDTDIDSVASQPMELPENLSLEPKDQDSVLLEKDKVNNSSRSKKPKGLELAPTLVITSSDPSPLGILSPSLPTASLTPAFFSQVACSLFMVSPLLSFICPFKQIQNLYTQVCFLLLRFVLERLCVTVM
The settings on record: protein: recombinant; tags: N-terminal GST; dsDNA, one strand shown. In outline: as §1

For assay [16], the target named is T10, ETV2 (Homo sapiens, UniProt O00321 1-342).
T10 sequence: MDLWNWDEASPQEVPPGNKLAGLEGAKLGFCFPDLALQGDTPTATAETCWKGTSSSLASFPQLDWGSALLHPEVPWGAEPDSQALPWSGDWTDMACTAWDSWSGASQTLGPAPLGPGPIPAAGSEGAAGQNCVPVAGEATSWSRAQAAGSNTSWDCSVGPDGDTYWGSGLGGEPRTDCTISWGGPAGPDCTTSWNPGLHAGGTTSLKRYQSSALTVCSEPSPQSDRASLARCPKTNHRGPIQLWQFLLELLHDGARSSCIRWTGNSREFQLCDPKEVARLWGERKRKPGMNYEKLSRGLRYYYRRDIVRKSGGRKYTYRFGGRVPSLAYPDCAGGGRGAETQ
The settings on record: protein: recombinant; tags: N-terminal GST; dsDNA, one strand shown. In outline: as §1

Assay [17] addresses T11, ELF3 (Homo sapiens, UniProt P78545 1-371).
T11 sequence: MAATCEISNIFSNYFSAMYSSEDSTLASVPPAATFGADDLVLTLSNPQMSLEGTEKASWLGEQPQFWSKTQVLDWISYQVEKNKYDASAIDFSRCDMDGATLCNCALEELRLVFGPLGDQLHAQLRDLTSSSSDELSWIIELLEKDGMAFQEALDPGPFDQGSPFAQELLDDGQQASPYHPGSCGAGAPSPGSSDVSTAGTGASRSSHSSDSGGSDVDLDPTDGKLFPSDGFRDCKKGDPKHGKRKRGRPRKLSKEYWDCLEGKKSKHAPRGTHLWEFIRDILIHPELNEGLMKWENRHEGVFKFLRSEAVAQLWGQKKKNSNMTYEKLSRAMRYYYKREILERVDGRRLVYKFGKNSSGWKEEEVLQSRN
The settings on record: protein: recombinant; tags: N-terminal GST; dsDNA, one strand shown. In outline: as §1

Assay [18] addresses ETV1 (Homo sapiens, UniProt P50549 1-477). The settings on record: protein: recombinant; tags: N-terminal GST; dsDNA, one strand shown. In outline: as §1

Sequence of ELF4 (Q99607 whole entry): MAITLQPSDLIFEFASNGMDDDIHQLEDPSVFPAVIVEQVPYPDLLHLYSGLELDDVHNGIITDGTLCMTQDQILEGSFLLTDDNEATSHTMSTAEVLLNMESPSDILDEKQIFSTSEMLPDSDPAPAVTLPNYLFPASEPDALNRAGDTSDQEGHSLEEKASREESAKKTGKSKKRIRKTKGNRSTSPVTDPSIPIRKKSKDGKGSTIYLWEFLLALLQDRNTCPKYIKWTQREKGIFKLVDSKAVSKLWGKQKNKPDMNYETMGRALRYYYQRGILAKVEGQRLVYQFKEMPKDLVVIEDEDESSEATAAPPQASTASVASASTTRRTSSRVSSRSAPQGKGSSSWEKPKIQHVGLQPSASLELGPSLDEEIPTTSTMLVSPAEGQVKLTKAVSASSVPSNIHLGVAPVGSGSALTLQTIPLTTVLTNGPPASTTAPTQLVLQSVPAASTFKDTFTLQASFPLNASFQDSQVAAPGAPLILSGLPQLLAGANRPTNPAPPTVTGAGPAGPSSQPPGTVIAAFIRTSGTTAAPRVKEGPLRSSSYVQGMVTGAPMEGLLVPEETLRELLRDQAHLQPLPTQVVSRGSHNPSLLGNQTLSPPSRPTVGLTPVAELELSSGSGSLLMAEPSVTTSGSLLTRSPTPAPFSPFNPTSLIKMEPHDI
Sequence of ETV1 (P50549 whole entry): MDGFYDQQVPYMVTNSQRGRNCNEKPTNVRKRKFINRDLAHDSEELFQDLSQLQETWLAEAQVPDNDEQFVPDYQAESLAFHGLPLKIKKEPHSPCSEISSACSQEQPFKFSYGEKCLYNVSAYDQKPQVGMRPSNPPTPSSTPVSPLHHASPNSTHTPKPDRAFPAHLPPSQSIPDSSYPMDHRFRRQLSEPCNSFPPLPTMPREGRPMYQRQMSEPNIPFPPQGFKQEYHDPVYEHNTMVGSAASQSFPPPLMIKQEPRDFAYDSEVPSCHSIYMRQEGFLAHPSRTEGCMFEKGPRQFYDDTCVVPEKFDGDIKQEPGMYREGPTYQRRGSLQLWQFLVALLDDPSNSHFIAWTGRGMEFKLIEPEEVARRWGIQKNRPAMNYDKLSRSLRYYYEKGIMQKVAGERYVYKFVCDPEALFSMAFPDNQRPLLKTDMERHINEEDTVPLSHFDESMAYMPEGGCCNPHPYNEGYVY
Sequence of ELF1 (P32519 whole entry): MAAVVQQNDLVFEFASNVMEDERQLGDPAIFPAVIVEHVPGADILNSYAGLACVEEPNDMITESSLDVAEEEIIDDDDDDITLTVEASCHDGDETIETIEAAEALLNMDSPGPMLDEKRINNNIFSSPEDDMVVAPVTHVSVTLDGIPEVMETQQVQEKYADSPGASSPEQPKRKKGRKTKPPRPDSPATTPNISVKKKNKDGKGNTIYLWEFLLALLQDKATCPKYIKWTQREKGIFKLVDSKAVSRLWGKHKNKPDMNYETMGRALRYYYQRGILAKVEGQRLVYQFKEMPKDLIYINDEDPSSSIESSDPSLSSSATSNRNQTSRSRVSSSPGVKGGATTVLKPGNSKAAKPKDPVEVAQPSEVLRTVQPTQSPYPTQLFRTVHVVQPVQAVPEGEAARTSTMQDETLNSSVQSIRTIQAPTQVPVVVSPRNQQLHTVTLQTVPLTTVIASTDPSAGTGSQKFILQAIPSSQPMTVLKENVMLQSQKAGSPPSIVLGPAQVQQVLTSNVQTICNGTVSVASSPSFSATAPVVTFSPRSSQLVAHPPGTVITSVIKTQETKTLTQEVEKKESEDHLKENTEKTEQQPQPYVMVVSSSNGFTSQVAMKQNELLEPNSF
Sequence of HSF1 (Q00613 whole entry): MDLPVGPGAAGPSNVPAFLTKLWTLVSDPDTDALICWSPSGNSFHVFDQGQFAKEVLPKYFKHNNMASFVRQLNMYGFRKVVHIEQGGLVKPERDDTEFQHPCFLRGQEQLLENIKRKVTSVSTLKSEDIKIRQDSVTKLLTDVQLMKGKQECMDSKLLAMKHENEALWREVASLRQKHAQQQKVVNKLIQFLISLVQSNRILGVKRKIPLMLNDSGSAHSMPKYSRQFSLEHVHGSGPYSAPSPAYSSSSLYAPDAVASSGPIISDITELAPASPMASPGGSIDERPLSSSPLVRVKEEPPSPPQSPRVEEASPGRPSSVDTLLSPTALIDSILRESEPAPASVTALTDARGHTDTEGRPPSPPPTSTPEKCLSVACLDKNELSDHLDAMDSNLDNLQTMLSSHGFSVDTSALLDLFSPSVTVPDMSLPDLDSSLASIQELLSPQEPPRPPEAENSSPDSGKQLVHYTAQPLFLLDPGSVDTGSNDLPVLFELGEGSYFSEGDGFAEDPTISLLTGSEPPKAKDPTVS
Sequence of SPIB (Q01892 whole entry): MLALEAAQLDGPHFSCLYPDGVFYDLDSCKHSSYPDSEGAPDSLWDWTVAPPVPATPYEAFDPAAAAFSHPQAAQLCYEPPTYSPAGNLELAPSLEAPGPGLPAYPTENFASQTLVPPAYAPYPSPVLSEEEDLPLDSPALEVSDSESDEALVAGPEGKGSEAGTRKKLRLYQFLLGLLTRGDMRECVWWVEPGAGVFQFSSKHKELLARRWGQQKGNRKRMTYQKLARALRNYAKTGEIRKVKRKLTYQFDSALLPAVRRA
Sequence of ETV5 (P41161 whole entry): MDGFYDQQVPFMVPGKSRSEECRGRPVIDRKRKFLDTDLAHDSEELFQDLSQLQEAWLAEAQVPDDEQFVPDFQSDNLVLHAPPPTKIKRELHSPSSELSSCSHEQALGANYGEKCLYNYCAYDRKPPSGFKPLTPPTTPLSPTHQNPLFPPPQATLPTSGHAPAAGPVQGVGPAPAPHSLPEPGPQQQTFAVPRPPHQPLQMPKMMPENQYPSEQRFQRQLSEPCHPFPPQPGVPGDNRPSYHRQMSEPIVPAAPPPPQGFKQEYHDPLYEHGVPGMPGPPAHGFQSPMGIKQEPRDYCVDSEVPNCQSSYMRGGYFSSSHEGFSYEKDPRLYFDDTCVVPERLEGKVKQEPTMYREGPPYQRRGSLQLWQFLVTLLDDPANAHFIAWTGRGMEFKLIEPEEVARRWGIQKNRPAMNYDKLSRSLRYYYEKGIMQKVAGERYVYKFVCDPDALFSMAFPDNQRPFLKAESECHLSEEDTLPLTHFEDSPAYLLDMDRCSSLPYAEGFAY

For TGGTTC, the binding signal in assay [1] was 1.45 fold enrichment (6-mer frequency, TF over GST control); in assay [2], 1.33 fold enrichment (6-mer frequency, TF over GST control); in assay [3], 1.35 fold enrichment (6-mer frequency, TF over GST control); in [4] it was 1.29 fold enrichment (6-mer frequency, TF over GST control); in assay [5], 1.28 fold enrichment (6-mer frequency, TF over GST control); in assay [6], 1.31 fold enrichment (6-mer frequency, TF over GST control). Moreover, the binding signal is 1.32 fold enrichment (6-mer frequency, TF over GST control) in assay [7]; 1.37 fold enrichment (6-mer frequency, TF over GST control) in [8]; 1.32 fold enrichment (6-mer frequency, TF over GST control) in assay [9]; 1.35 fold enrichment (6-mer frequency, TF over GST control) in assay [10]; 1.44 fold enrichment (6-mer frequency, TF over GST control) in [11]; 1.27 fold enrichment (6-mer frequency, TF over GST control) in assay [12]. Also, the binding signal was 1.51 fold enrichment (6-mer frequency, TF over GST control) in assay [13]; 1.33 fold enrichment (6-mer frequency, TF over GST control) in assay [14]; 1.36 fold enrichment (6-mer frequency, TF over GST control) in assay [15]; 1.33 fold enrichment (6-mer frequency, TF over GST control) in assay [16]; 1.57 fold enrichment (6-mer frequency, TF over GST control) in assay [17]; 1.38 fold enrichment (6-mer frequency, TF over GST control) in assay [18].
